Counter-ions that a name gives are not always drawn.

The test deals with OCI-AML2. Nature of the test: cell viability relative to vehicle control; higher = less cytotoxic. Particulars: 10 µM; SRSF2 genotype: wt/wt. In short, it runs like this:
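Each screen used CRISPR-edited mutant and wild-type clones from four leukaemia lines. Compounds were acoustically dispensed at a single 10 µM dose, and CellTiter-Glo luminescence was read after 48 h with the supernatant first removed. Viability was analysed in Genedata Screener and given as percent of the on-plate vehicle control.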
With `CCCCC(=O)OCC(=O)[C@H]1[C@H](C)C[C@H]2[C@@H]3C[C@H](F)C4=CC(=O)C=C[C@]4(C)[C@@]3(F)[C@@H](O)C[C@@]21C` [Diflucortolone valerate], the cell viability is 118%.
Next, `CCn1cc(-c2cccc(C(F)(F)F)c2)c2sc(C(=N)NC3CCS(=O)(=O)CC3)cc2c1=O`: 42.1%.
With `Cc1c(CN2CCN(C(=O)[C@H](C)O)CC2)sc2c(N3CCOCC3)nc(-c3cnc(N)nc3)nc12` [Apitolisib (GDC-0980, RG7422)], the cell viability is 14.5%.
With `CC[C@H](NC(=O)[C@H](C)NC)C(=O)N1C[C@@H](O)C[C@H]1Cc1c(-c2[nH]c3cc(F)ccc3c2C[C@@H]2C[C@H](O)CN2C(=O)[C@H](CC)NC(=O)[C@H](C)NC)[nH]c2cc(F)ccc12`, the cell viability is 107%.
Next, `CC1(C)O[C@H]1COc1c2ccoc2cc2oc(=O)ccc12` [Oxypeucedanin]: 93.4%; `CCCCCCC1CCC(=O)O1` (stereo unspecified): 106%.
Next, `CN1[C@@H]2CC[C@H]1C[C@@H](OC(=O)c1c[nH]c3ccccc13)C2` [Tropisetron HCl]: 105%; `CC1(C)[C@@H](O[C@H]2O[C@H](C(=O)O)[C@@H](O)[C@H](O)[C@H]2O[C@@H]2O[C@H](C(=O)O)[C@@H](O)[C@H](O)[C@H]2O)CC[C@]2(C)[C@H]3C(=O)C=C4[C@@H]5C[C@@](C)(C(=O)O)CC[C@]5(C)CC[C@@]4(C)[C@]3(C)CC[C@@H]12` [Ammonium Glycyrrhizate]: 99%; `Cc1cc2c(F)c(Oc3ncnn4cc(OC[C@@H](C)O)c(C)c34)ccc2[nH]1`: 86.6%.
Next, `CCOc1cc(N2CCC(O)CC2)ccc1Nc1ncc2c(n1)N(C)c1ccccc1C(=O)N2C`: 67.9%; `CCCc1nn(C)c2c(=O)[nH]c(-c3cc(S(=O)(=O)N4CCN(C)CC4)ccc3OCC)nc12` [Sildenafil citrate]: 109%; `CC(O)C(O)c1cnc2nc(N)[nH]c(=O)c2n1` (stereo unspecified) [6-Biopterin]: 104%.
As for `COc1ccc(-c2ccc3ncc4c(c3c2)n(-c2ccc(N3CCNCC3)c(C(F)(F)F)c2)c(=O)n4C)cn1`, the cell viability came to 0.16%.
Next, `CO/N=C(\C(=O)N[C@@H]1C(=O)N2C(C(=O)O)=C(CSc3nnnn3C)CS[C@H]12)c1csc(N)n1` [Cefmenoxime hydrochloride]: 101%; `COC(=O)Nc1nc2cc(Sc3ccccc3)ccc2[nH]1` [Fenbendazole (Panacur)]: 12.7%; `COc1cc2nccc(Oc3ccc(NC(=O)C4(C(=O)Nc5ccc(F)cc5)CC4)cc3)c2cc1OC`: 28%.
Next, `CCCCOc1c(C(=O)c2c(F)cc(C)cc2F)c[nH]c2nncc1-2`: 59.5%; `CCCCC(C)(O)C/C=C/[C@H]1[C@H](O)CC(=O)[C@@H]1CCCCCCC(=O)OC` (mixture of isomers) [Misoprostol]: 84%.
Next, `O=c1sn(-c2cccc3ccccc23)c(=O)n1Cc1ccccc1` [Tideglusib]: 53.3%; `O=C(COc1ccc(Cl)cc1)NC1CCC(NC(=O)COc2ccc(Cl)cc2)CC1` (stereo not drawn) [ISRIB (trans-isomer)]: 95.9%; `CC=C(C)C(=O)O` [Tiglic acid]: 98%.

The term cell viability denotes a read-out of living cells in per cent, often relative to untreated cells.

The values above are taken from the supplement of paper PMC10981050.
